# From ChEMBL document CHEMBL1961873, “Compounds: GSK PKIS; Assays: Nanosyn kinase panel” (2012)
# Experiments:
# [1] = system: Proto-oncogene tyrosine-protein kinase receptor Ret (Homo sapiens), P07949 [Y791F]; conditions: at 1 µM
# [2] = target: Macrophage-stimulating protein receptor (Homo sapiens) (UniProt Q04912); conditions: at 0.1 µM
# [3] = target: Macrophage-stimulating protein receptor (Homo sapiens) (UniProt Q04912); conditions: at 1 µM
# [4] = target: Proto-oncogene tyrosine-protein kinase ROS (Homo sapiens) (UniProt P08922); conditions: at 0.1 µM
# [5] = target: Proto-oncogene tyrosine-protein kinase ROS (Homo sapiens) (UniProt P08922); conditions: at 1 µM
# [6] = target: Proto-oncogene tyrosine-protein kinase Src (Homo sapiens) (UniProt P12931); conditions: at 0.1 µM
# Chain of Proto-oncogene tyrosine-protein kinase Src (Homo sapiens) (P12931 2-536 limits assumed): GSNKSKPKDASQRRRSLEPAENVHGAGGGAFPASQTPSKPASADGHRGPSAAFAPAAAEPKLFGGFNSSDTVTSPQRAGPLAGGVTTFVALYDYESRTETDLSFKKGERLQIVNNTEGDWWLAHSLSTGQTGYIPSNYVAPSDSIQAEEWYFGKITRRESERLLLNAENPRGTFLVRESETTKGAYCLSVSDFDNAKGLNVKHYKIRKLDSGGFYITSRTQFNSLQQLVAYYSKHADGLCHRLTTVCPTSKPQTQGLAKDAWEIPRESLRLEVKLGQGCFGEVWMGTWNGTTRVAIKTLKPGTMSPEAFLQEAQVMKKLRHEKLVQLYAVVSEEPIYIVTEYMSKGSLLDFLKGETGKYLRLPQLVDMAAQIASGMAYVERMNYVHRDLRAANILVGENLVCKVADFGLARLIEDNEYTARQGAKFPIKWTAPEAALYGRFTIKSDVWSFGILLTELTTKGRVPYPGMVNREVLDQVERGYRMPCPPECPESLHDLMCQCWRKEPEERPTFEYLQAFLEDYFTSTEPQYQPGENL
# [7] = target: Proto-oncogene tyrosine-protein kinase Src (Homo sapiens) (UniProt P12931); conditions: at 1 µM
# [8] = target: Tyrosine-protein kinase Srms (Homo sapiens) (UniProt Q9H3Y6); conditions: at 0.1 µM
# Chain of Tyrosine-protein kinase Srms (Homo sapiens) (Q9H3Y6 whole entry): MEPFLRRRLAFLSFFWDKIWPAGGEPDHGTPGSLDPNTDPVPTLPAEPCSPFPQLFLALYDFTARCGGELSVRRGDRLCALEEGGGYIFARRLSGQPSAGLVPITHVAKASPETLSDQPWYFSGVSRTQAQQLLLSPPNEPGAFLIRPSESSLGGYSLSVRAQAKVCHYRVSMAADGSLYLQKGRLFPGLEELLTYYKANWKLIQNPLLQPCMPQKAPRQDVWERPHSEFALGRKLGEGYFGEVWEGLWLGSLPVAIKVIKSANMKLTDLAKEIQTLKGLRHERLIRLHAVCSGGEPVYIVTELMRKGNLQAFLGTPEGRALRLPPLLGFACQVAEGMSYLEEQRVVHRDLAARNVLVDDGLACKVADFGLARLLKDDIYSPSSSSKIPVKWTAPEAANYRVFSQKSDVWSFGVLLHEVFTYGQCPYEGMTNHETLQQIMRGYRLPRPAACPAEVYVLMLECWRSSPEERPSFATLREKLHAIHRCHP
# [9] = target: Tyrosine-protein kinase Srms (Homo sapiens) (UniProt Q9H3Y6); conditions: at 1 µM
# [10] = target: Tyrosine-protein kinase SYK (Homo sapiens) (UniProt P43405); conditions: at 0.1 µM
# [11] = target: Tyrosine-protein kinase SYK (Homo sapiens) (UniProt P43405); conditions: at 1 µM
# [12] = target: T1, Tyrosine-protein kinase Tec (Homo sapiens) (UniProt P42680); conditions: at 0.1 µM
# T1 sequence (whole entry): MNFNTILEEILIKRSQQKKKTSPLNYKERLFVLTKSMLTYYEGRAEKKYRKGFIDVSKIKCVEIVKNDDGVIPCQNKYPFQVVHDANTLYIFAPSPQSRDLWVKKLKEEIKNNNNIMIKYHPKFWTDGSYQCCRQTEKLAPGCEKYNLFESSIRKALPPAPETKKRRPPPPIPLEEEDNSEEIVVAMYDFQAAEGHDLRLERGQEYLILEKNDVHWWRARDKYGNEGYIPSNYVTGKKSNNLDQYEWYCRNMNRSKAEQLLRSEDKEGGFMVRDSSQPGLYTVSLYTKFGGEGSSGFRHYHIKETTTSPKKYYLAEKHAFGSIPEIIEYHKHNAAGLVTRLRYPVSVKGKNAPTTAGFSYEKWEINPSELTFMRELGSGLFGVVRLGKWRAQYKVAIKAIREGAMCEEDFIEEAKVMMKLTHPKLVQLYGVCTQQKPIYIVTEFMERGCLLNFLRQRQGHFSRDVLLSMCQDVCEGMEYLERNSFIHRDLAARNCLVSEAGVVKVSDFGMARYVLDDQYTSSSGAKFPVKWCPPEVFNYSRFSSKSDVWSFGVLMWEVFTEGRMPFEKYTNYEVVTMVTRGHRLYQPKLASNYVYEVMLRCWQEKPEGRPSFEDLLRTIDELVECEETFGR
# [13] = target: T1, Tyrosine-protein kinase Tec (Homo sapiens); conditions: at 1 µM
# [14] = target: Angiopoietin-1 receptor (Homo sapiens) (UniProt Q02763); conditions: at 0.1 µM
# Chain of Angiopoietin-1 receptor (Homo sapiens) (Q02763 whole entry): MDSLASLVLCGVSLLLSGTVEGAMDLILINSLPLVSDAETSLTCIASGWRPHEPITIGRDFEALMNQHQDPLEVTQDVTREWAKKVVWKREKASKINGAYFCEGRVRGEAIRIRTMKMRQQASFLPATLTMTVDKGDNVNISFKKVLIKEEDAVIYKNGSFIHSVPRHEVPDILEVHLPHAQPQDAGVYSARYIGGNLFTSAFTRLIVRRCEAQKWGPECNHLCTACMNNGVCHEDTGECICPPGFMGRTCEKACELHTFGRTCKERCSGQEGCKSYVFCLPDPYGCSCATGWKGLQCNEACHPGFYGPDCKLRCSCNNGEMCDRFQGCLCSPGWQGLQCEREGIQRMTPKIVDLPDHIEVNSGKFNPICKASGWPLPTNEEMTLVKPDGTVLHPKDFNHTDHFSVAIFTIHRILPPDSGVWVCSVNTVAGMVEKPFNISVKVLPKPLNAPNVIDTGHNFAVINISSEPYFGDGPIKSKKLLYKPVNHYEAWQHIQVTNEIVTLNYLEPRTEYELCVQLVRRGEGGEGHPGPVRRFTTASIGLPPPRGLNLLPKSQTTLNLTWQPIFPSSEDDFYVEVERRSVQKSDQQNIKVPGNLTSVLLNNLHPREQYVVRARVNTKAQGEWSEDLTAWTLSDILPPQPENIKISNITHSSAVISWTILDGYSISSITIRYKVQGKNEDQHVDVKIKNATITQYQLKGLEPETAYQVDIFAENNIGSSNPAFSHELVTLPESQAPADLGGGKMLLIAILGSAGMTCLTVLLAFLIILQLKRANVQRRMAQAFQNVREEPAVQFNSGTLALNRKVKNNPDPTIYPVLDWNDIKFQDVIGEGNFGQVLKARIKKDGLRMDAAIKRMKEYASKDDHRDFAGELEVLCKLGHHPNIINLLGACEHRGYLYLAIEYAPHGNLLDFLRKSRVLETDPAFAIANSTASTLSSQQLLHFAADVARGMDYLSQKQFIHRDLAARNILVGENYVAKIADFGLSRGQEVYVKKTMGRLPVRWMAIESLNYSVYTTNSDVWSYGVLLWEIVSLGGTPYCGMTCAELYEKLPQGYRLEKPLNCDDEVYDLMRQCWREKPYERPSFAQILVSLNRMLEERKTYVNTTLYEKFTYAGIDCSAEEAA
# [15] = target: Angiopoietin-1 receptor (Homo sapiens) (UniProt Q02763); conditions: at 1 µM
# [16] = target: T2, Non-receptor tyrosine-protein kinase TNK1 (Homo sapiens) (UniProt Q13470); conditions: at 0.1 µM
# T2 sequence (whole entry): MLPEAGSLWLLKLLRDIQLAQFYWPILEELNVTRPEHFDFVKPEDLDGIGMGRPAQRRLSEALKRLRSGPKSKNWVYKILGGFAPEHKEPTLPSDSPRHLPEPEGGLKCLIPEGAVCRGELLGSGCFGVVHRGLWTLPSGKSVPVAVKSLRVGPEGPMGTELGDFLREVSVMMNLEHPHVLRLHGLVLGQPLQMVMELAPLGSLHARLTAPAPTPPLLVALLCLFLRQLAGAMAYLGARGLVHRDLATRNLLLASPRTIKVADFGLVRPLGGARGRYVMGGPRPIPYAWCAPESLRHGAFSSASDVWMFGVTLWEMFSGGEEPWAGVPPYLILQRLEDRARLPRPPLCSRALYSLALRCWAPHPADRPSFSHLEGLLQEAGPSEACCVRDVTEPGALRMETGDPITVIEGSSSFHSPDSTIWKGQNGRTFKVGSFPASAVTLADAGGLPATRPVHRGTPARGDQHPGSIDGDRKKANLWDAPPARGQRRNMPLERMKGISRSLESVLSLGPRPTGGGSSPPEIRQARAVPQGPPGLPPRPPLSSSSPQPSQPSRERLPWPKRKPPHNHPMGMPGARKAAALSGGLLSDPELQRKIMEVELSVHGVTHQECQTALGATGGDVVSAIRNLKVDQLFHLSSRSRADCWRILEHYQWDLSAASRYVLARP
# [17] = target: T2, Non-receptor tyrosine-protein kinase TNK1 (Homo sapiens); conditions: at 1 µM
# [18] = target: Activated CDC42 kinase 1 (Homo sapiens) (UniProt Q07912); conditions: at 0.1 µM
# [19] = target: Activated CDC42 kinase 1 (Homo sapiens) (UniProt Q07912); conditions: at 1 µM
# [20] = target: High affinity nerve growth factor receptor (Homo sapiens) (UniProt P04629); conditions: at 0.1 µM;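 also: each value is a mean of replicate percent inhibition readings against TRKA kinase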
# Chain of High affinity nerve growth factor receptor (Homo sapiens) (P04629 33-796 limits assumed): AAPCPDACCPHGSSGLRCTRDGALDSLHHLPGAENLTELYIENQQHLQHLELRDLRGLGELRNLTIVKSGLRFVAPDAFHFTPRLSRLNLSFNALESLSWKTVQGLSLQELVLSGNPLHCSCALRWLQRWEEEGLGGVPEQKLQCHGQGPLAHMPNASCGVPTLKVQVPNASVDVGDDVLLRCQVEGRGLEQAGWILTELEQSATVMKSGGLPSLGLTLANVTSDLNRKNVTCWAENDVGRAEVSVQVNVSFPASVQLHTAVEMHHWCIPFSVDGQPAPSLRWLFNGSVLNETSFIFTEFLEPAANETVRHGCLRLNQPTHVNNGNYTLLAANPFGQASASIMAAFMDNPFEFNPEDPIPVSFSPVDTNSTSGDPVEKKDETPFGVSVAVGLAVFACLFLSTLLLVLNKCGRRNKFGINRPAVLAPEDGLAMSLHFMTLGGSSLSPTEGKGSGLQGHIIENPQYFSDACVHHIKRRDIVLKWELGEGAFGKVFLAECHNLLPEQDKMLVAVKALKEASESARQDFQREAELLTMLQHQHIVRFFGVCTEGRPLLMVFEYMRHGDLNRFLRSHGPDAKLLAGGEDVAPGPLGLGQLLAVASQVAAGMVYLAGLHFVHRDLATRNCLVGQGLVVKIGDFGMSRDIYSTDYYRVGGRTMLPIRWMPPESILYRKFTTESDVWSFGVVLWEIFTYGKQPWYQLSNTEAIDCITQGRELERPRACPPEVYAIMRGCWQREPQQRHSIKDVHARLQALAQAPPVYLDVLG
# Chain of Macrophage-stimulating protein receptor (Homo sapiens) (Q04912 25-304 limits assumed): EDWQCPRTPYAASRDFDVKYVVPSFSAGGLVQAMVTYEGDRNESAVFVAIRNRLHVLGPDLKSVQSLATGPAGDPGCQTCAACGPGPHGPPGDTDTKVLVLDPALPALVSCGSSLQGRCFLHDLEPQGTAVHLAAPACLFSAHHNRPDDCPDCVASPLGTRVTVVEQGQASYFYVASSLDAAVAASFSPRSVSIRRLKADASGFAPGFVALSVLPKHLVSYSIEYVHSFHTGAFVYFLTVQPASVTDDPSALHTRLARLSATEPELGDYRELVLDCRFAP
# Chain of Macrophage-stimulating protein receptor (Homo sapiens) (Q04912 310-1400 limits assumed): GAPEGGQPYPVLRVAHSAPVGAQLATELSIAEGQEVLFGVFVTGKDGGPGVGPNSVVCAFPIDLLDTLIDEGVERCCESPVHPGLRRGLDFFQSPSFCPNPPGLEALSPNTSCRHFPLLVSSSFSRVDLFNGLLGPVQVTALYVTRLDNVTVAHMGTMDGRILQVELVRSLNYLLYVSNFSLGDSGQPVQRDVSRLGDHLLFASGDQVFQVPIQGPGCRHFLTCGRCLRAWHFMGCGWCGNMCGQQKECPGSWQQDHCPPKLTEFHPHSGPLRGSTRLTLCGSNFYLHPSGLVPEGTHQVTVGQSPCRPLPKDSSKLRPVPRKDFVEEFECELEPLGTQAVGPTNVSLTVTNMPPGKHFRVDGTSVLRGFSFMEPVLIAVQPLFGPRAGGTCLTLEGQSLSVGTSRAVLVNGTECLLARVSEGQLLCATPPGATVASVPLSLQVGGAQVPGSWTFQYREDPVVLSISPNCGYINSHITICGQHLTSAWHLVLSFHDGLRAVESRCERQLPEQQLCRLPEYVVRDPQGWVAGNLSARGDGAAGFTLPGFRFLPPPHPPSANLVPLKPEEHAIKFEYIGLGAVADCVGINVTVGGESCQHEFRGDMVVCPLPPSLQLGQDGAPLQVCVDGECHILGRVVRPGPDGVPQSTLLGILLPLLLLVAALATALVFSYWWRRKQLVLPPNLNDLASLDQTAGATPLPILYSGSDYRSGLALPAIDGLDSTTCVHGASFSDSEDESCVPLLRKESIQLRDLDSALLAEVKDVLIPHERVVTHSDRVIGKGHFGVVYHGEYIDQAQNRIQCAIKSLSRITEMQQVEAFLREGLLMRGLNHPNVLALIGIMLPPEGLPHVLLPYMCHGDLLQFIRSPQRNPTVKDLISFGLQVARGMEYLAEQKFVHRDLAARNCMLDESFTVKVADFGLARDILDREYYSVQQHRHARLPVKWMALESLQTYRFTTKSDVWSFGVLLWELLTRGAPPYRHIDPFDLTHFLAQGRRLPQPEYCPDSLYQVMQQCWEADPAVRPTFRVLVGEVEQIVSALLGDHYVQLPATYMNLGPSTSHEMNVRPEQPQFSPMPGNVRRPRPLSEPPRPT
Compound,inhibition [1] [%],inhibition [2] [%],inhibition [3] [%],inhibition [4] [%],inhibition [5] [%],inhibition [6] [%],inhibition [7] [%],inhibition [8] [%],inhibition [9] [%],inhibition [10] [%],inhibition [11] [%],inhibition [12] [%],inhibition [13] [%],inhibition [14] [%],inhibition [15] [%],inhibition [16] [%],inhibition [17] [%],inhibition [18] [%],inhibition [19] [%],inhibition [20] [%]
c1ccc(-c2nc3n(c2-c2ccc4c(c2)OCO4)CCC3)nc1,1.82,0.69,1.59,4.52,4.91,-7.85,2.73,-0.53,-1.55,-1.33,2.09,1.69,0.69,-0.12,1.12,0.76,0.08,0.05,0.93,1.9
O=C(Nc1n[nH]c2cc(-c3ccc(F)cc3)ccc12)C1CC1,2.03,3.73,1.45,4.52,6.57,0.9,6.35,-1.28,-0.73,-3.9,1.05,3.06,4.11,1.89,6.64,0.9,5.38,0.53,1.19,4.77
COc1ccc2c(-c3ccnc(Nc4cccc(OC(F)(F)F)c4)n3)cnn2n1,11.9,2.53,9.83,11.1,46.5,5.55,23.6,-1.28,1.58,-2.58,-3.35,6.32,11.9,1.4,4.58,9.21,45,1.32,3.83,4.63
COc1cc(/C=N/Nc2ncnc3[nH]ncc23)ccc1O,80.9,-1.46,17,5.97,27,27.9,83.2,-0.95,6.55,-7.54,14.2,8.19,38.6,2.16,9.2,4.02,18.9,1.76,8.52,2.3
CC(C)COC(=O)c1ccc2c(c1)/C(=C/Nc1ccc(S(N)(=O)=O)cc1)C(=O)N2,69.9,-0.4,16.7,1.71,15.3,2.28,39.5,5.32,3.32,4.14,-2.67,0.3,6.56,0.75,7.91,-3.82,5.07,-0.91,0.01,2.03
COc1ccc(CNC(=O)c2ccc(-c3cc(-c4nnc(C)o4)ccc3C)cc2)cc1,19.9,10.5,3.7,6.1,5.4,1.18,2.9,3.8,8.13,2.81,0.6,2.72,3.52,3.37,8.26,6.31,16,3.84,6,-2.81
CC(C)(CO)CNC(=O)c1ccc2c(c1)/C(=N/Nc1ccc(S(N)(=O)=O)cc1)C(=O)N2,56.3,3.52,2.41,0.74,3.7,5.77,34.2,-0.93,0.39,0.61,-2.05,0.59,5.32,-0.74,0.79,0.66,10.3,-0.56,0.03,1.4
CN1CCC(n2cnc(-c3ccc(F)cc3)c2-c2ccnc(Nc3ccccc3)n2)CC1,36.2,2.65,4,1.54,4,9.92,11.8,1.77,3.09,1.08,0.18,3.59,3.4,2.95,4.52,-0.22,7.4,0.74,2.45,-0.03
Nc1ncc(-c2cccc(S(N)(=O)=O)c2)c2scc(-c3ccc(F)c(Cl)c3)c12,50.2,1.48,15.8,-0.54,6.78,19.6,57.1,-1.03,6.75,0.28,-4.44,25.8,75.2,2.99,11.1,6.81,36,5.03,36.6,1.33
N#Cc1c(NC(=O)CN2CCOCC2)sc2c1CCCC2,8.63,-0.19,6.37,6.7,13,-1.56,7.9,-1.35,0.73,-0.42,-1.53,3.74,7.22,2.61,4.26,3.32,8.64,1.58,3.21,3.46
CCOc1ccc2c(-c3ccnc(Nc4cccc(C(F)(F)F)c4)n3)cnn2n1,12.4,4.92,-3.11,2.05,15,4.83,3.76,-3.13,-1.56,-1.67,-6.38,-0.08,4.44,1.3,7.44,-0.72,14.7,0.55,0.5,0.72
Fc1ccc(-c2nn3ncccc3c2-c2ccnc(Nc3ccc4c(c3)OCCO4)n2)cc1,65.8,-2.95,4.64,4.11,10.9,40.2,83.9,-0.06,9.83,-5.37,-3.1,11.3,45.3,6.26,23.4,8.48,30.4,1.35,13,2.82
CS(=O)(=O)CCNCc1ccc(-c2ccc3ncnc(Nc4ccc(OCc5ccccc5)c(C(F)(F)F)c4)c3c2)o1,6.81,-2.49,-4.8,3.04,6.52,6.38,7.74,-2.3,-1.62,-2.88,-5.62,0.36,3.4,0.1,4.31,1.84,9.92,0.97,1.65,2
COc1ccc(-c2cc(-c3c[nH]nc3-c3ccccn3)ccn2)cc1,17.4,2.4,21.3,3.05,8.62,0.76,11.1,-2.06,0.71,-6.85,-0.69,4.44,5.59,2.18,2.66,4.34,11.9,1.58,3.35,1.86
CNC(=O)c1cccc(C#Cc2cncnc2Nc2ccc(OCc3cccc(F)c3)c(Cl)c2)c1,20.7,0.58,0.88,-2.5,1.03,-0.84,5.22,0.46,1.17,-6.37,0.47,0.86,2.99,-0.1,2.32,-0.06,10.8,-0.6,0.21,-0.85
